SMILES strings stand for the structures. The campaign covered roughly 130,000 compounds. About 1,200 (0.92%) were called active.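 The calls were made as follows: active = inhibition above the mean plus 3 SD, with well images judged a real hit on visual review (cut at about 60% in these data, passing the limit was not always enough); inconclusive = inhibition over the cutoff but images rejected on review; inactive = inhibition not above the cutoff.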 For the sample, actives were picked, then their nearest neighbours and some compounds at random.

From PubChem BioAssay AID1273 (Columbia University Molecular Screening Center, 2008) come the findings set out here.

The nature of the assay: insulin gene promoter suppression in islet cells – imaging, TRM-6 cells (human fetal islet line), eGFP reporter, cell count, primary screen (AID 1273;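 as to normalized cell count: cells exposed to compound for 48 h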). The conditions noted are these: at 2 µM, reporter expression induced with tamoxifen; inhibition: stronger effect = higher value; normalized cell count: measured here: cell count, toxicity.
`COCc1cc(C(C)=O)ccc1OC`: the inhibition was 30.8% (inactive) and the normalized cell count stood at 97.5%.

With `Cc1nn(CC#N)c(=O)n1N(C)c1ncc(C(F)(F)F)cc1Cl`, the inhibition was 30% (inactive) and the normalized cell count was determined as 84.4%.

For `C=CCNC(=O)/C(=C\c1cccc([N+](=O)[O-])c1)NC(=O)c1ccccc1`, the inhibition is -26.7% (inactive) and the normalized cell count came to 102%.

With `C=C(C)Cn1c(C)cc(C)c(S(=O)(=O)c2ccccc2C)c1=O`, the inhibition is 78.4% (active) and the normalized cell count came out at 40.9%.

`CCC(=O)c1cc2c(cc1NC(=O)c1cccs1)OCCO2`: the inhibition is 80% (active) and the normalized cell count worked out at 106%.

Regarding `Nc1cccc(CCc2nc3ccccc3[nH]2)c1`, the inhibition was 17.2% (inactive) and the normalized cell count stood at 146%.

As for `CCCc1nc2scc(-c3ccc(C)cc3)c2c(=O)n1N`, the inhibition was 81.5% (active) and the normalized cell count worked out at 78.3%.

`CCCOc1ccc(NC(=O)C2CCCNC2=O)cc1` (centres undefined): the inhibition is 5.71% (inactive) and the normalized cell count turned out to be 82.1%.

Take `O=C(NNc1cc(Cl)ccc1Cl)c1cccnc1Cl`: the inhibition was 11.1% (inactive) and the normalized cell count is 114%.

Turning to `Cc1ccc(N(C(=O)c2ccc(CN3CCOCC3)o2)C(C(=O)NCCC(C)C)c2cccs2)c(C)c1` (centres undefined), the inhibition was 8.11% (inactive) and the normalized cell count was determined as 114%.

As to `Fc1ccccc1/C=C1\CCCC2=C1Nc1ncnn1C2c1ccccc1F` (centres undefined), the inhibition was 86.1% (active) and the normalized cell count was 102%.

Consider `COC(=O)Nc1c(C)n(C)n(-c2ccccc2)c1=O`, for which the inhibition is 13.9% (inactive) and the normalized cell count is 53.7%.

`CN1C(=O)C(CC(=O)Nc2ccccc2)S/C1=N/c1nccs1` (centres undefined): the inhibition is -107% (inactive) and the normalized cell count worked out at 120%.

In the case of `O=C(CNCc1ccc(Cl)cc1)Nc1cccc(C(=O)O)c1`, the inhibition was 38.5% (inactive) and the normalized cell count stood at 79.9%.

As to `O=C(CCN1C(=O)c2ccncc2C1=O)Nc1cc(F)ccc1F`, the inhibition is 25% (inactive) and the normalized cell count amounted to 92%.

`CCCCNC(=O)N1CCN(S(C)(=O)=O)CC1`: the inhibition is -42.9% (inactive) and the normalized cell count is 86.1%.

`O=C(c1snnc1-c1ccccc1)N1CCOCC1`: the inhibition is -30.2% (inactive) and the normalized cell count came out at 64.9%.

`Cc1ccc(C(=O)/C=C/c2c(C)nn(-c3ccccc3)c2Cl)cc1`: the inhibition was -16.7% (inactive) and the normalized cell count was found to be 102%.

Turning to `O=C(COC(=O)c1ccc(O)cc1)Nc1nccs1`, the inhibition was 16.7% (inactive) and the normalized cell count stood at 74.1%.

With `C1CC1Cc1noc(CN2CCN(CC3CC3)CC2)n1`, the inhibition was 0% (inactive) and the normalized cell count worked out at 97.5%.

For `Cc1nc2ccccc2c(-c2ccccc2)c1C(=O)c1ccccc1`, the inhibition is 27.5% (inactive) and the normalized cell count was 64.5%.

As for `Cc1cnc(NC(=O)C2CCCC2)s1`, the inhibition is 20.5% (inactive) and the normalized cell count was 280%.

Turning to `O=C(COC(=O)c1ccccn1)Nc1cccc2ccccc12`, the inhibition is -83.3% (inactive) and the normalized cell count turned out to be 96%.

With `CCN(/N=C/c1ccc(N(C)C)cc1)c1nc2ccccc2[nH]1`, the inhibition was 86.7% (active) and the normalized cell count stood at 159%.

On to `O=C(Nc1ccc(N2CCN(C(=O)C3CC3)CC2)cc1)c1cccs1`, for which the inhibition is 36.8% (inactive) and the normalized cell count turned out to be 132%.

With `Cc1cc(C)c2c(n1)nn1c(N3CCN(c4cccc(Cl)c4)CC3)cc(C)nc21`, the inhibition is -82.8% (inactive) and the normalized cell count worked out at 99.8%.

Turning to `CC(=O)c1cccc(NC(=O)N2CCCC2C(=O)NCCc2ccccc2)c1` (centres undefined), the inhibition is 82.1% (active) and the normalized cell count was found to be 27.6%.

Turning to `Cc1ccc(NC(=O)CCN2CCc3ccccc3C2)cc1`, the inhibition is 28.6% (inactive) and the normalized cell count came out at 64.3%.

On to `COc1ccc(-c2cn3cccnc3n2)cc1`, for which the inhibition is 23.5% (inactive) and the normalized cell count stood at 80.6%.

In the case of `CCOC(=O)c1cc(C)sc1NC(=O)C1CCC1`, the inhibition was 87.5% (active) and the normalized cell count is 161%.

Take `Cc1ccsc1CNn1cnnc1SCc1ccccc1F`: the inhibition is 86.5% (active) and the normalized cell count turned out to be 28.9%.

For `NC(=O)c1ccc(CN2CCC(Cc3ccccc3)CC2)cc1`, the inhibition was -347% (inactive) and the normalized cell count was found to be 40.1%.

Consider `O=C(NCC1CCCO1)C(C(=O)c1ccccc1)n1cc(Cl)ccc1=O` (centres undefined), for which the inhibition was -40% (inactive) and the normalized cell count came out at 104%.

Consider `Cc1c(Nc2nc3ccccc3nc2NS(=O)(=O)c2cccs2)c(=O)n(-c2ccccc2)n1C`, for which the inhibition is 75% (active) and the normalized cell count was 38.1%.

Consider `Cc1ccccc1N1C(=O)C(Oc2ccc(Cl)cc2)C1CNCC1CCCO1` (centres undefined), for which the inhibition was -11.8% (inactive) and the normalized cell count was 94.4%.

Turning to `CCC1(CC)NC(=O)N(Cc2nc3ccccc3s2)C1=O`, the inhibition was -16.7% (inactive) and the normalized cell count was found to be 127%.

Turning to `COC(=O)c1ccc(Cc2ccccc2)o1`, the inhibition was 92.9% (active) and the normalized cell count was 83.1%.

As for `Cc1ccc(O)c(-c2cc(C(=O)NCc3ccccc3)[nH]n2)c1`, the inhibition is 7.14% (inactive) and the normalized cell count is 81.6%.

As for `Cc1nnc(SCC(=O)N2CCN(c3ccccc3)CC2)n1-c1ccccc1`, the inhibition was -41% (inactive) and the normalized cell count was 117%.

As for `O=C(c1ccccc1)N1CCN(c2ccc([N+](=O)[O-])c(NCc3ccco3)c2)CC1`, the inhibition is -9.68% (inactive) and the normalized cell count stood at 122%.

For the compound `OC(c1nnc(-c2ccccc2)o1)c1cccs1` (centres undefined), the inhibition is 75% (active) and the normalized cell count is 106%.

Turning to `O=C(CN1CCSCC1)N/N=C/c1ccc(Cl)cc1`, the inhibition is 35.3% (inactive) and the normalized cell count was 92.4%.

As to `Brc1ccc(-c2nnc(-c3ccccc3)o2)o1`, the inhibition was 19.1% (inactive) and the normalized cell count amounted to 142%.

Take `CCOC12CC(C)(C)CC(C)(CC3=C1C(=O)CC(C)(C)C3)C2` (centres undefined): the inhibition is 73.7% (active) and the normalized cell count was found to be 4.89%.

For the compound `COc1cccc(NC(=O)CS(=O)(=O)c2cn(CC(=O)N3CCOCC3)c3ccccc23)c1`, the inhibition is -16.7% (inactive) and the normalized cell count came out at 88.8%.

`COc1ccc(C(=O)N2CCC(C(=O)Nc3ccc(C)cc3)CC2)cc1`: the inhibition was 33.3% (inactive) and the normalized cell count was 85.5%.

As for `CCOc1ccc(CCNC(=O)CSc2cc(=O)n(C)c3ccc(Cl)cc23)cc1OCC`, the inhibition was -11.8% (inactive) and the normalized cell count was 144%.

For `CCSc1sc(CC)cc1C=O`, the inhibition was 57.1% (inactive) and the normalized cell count was determined as 96.8%.

With `CCOC(=O)C1(Cc2cccc(OC)c2)CCN(C(C)CC(C)(C)O)CC1` (centres undefined), the inhibition was -275% (inactive) and the normalized cell count came to 102%.

As for `CC(/C=N/NC(=O)c1ccncc1)=C\c1ccco1`, the inhibition is 23.1% (inactive) and the normalized cell count was 115%.

Turning to `Cc1ccc(C(=O)Cn2cccn2)cc1`, the inhibition was -62.5% (inactive) and the normalized cell count came to 90.7%.

Regarding `O=CN1CCN(C2CC(=O)N(c3ccc4c(c3)OCO4)C2=O)CC1` (centres undefined), the inhibition was 20.9% (inactive) and the normalized cell count was 129%.

As for `COC(=O)Cn1c2ccc(C)cc2c2nc(C)sc21`, the inhibition is 85.7% (active) and the normalized cell count was 32.4%.

For `O=[N+]([O-])/C(N=Nc1ccccc1)=N\Nc1ccccc1`, the inhibition was 7.14% (inactive) and the normalized cell count came out at 142%.

Take `C#CCOCCOCCOCCNc1nc(N2CCN(C(=O)[C@H](C(C)C)n3cc(CCO)nn3)CC2)nc(N2CCN(C(=O)[C@H](C(C)C)n3cc(CCO)nn3)CC2)n1`: the inhibition is 50% (inactive) and the normalized cell count came out at 117%.

Consider `Cc1nc2ccccc2cc1C(=O)N/N=C/c1ccc([N+](=O)[O-])cc1`, for which the inhibition is 75% (active) and the normalized cell count is 81%.

Consider `O=C(O)CSCC(=O)Nc1ccc(C(F)(F)F)cc1`, for which the inhibition is 29.4% (inactive) and the normalized cell count was determined as 92.1%.

Regarding `Cc1ccsc1C(=O)N/N=C/c1ccc([N+](=O)[O-])cc1`, the inhibition is 6.67% (inactive) and the normalized cell count was found to be 153%.

Turning to `COC(=O)C1=C(C)N(C)C(=S)NC1c1cc(OC)ccc1OC` (centres undefined), the inhibition is 23.1% (inactive) and the normalized cell count is 118%.

With `Cc1ccc(Cl)c(NC(=O)CN2CCN(C=O)CC2)c1`, the inhibition was -71.4% (inactive) and the normalized cell count stood at 117%.

Regarding `Cc1nn(-c2ccc([N+](=O)[O-])cc2)c(N)c1-c1ccccc1`, the inhibition was 25% (inactive) and the normalized cell count was 95.4%.

Consider `COC(=O)C(CC(=O)Nc1cc(C)ccc1C)Nc1ccccc1OC` (centres undefined), for which the inhibition is 7.14% (inactive) and the normalized cell count worked out at 131%.

Take `COc1cccc(NC(=O)C2CCCN2C(=O)OCc2ccccc2)c1` (centres undefined): the inhibition is -34.4% (inactive) and the normalized cell count came out at 106%.

As to `CCOc1ccc(CCN2C(=O)c3cccnc3C2=O)cc1OCC`, the inhibition is 68.4% (active) and the normalized cell count was 94.8%.

On to `CCOC(=O)c1sc(NC(=O)CSc2nc(O)c(Cc3ccccc3)c(=O)[nH]2)nc1C`, for which the inhibition was -50% (inactive) and the normalized cell count amounted to 56.7%.

As for `CC(=O)c1ccc(N2CCN(S(=O)(=O)c3c(C)[nH]c(=O)[nH]c3=O)CC2)cc1`, the inhibition is -10% (inactive) and the normalized cell count worked out at 114%.

On to `Cc1cc([N+](=O)[O-])ccc1NC(=O)c1ccc(NC(=O)C(C)C)cc1`, for which the inhibition is 30% (inactive) and the normalized cell count amounted to 120%.

Regarding `Cc1cccc(N2C(=O)c3cccnc3C2=O)c1`, the inhibition was 11.4% (inactive) and the normalized cell count stood at 66.7%.

With `O=c1c(Cl)c(NC2CC2)cnn1-c1ccccc1`, the inhibition was -85% (inactive) and the normalized cell count stood at 114%.

`O=[N+]([O-])c1ccc(N2CCNCC2)cc1NCc1cccnc1`: the inhibition is 66.7% (active) and the normalized cell count is 150%.

For `Cc1ccc(NC(=O)CSc2nnc(-c3cnccn3)n2Cc2ccco2)cc1C`, the inhibition is -21.6% (inactive) and the normalized cell count is 100%.

Take `CCCCCN1CC(O)=C(c2ccccc2)C1=N`: the inhibition was 9.59% (inactive) and the normalized cell count worked out at 61.8%.

In the case of `S=C(Nc1ccc2c(c1)OCO2)N1CCCC1`, the inhibition is -79% (inactive) and the normalized cell count came to 73.4%.

Take `COc1ccccc1N(C)S(=O)(=O)c1ccc(Cl)c(C(=O)N2CCC(C(N)=O)CC2)c1`: the inhibition is 18.2% (inactive) and the normalized cell count turned out to be 83.5%.

As to `O=C1c2ccccc2C(=O)N1CCC(O)C[N+](=O)[O-]` (centres undefined), the inhibition was -17.6% (inactive) and the normalized cell count is 90.3%.

As for `CCC(=O)c1ccc(OCC(O)Cn2nc(C)c(C(C)=O)c2C)cc1` (centres undefined), the inhibition is 20% (inactive) and the normalized cell count is 57.4%.

For `Cc1ccc(N(C(=O)Cc2cccs2)C2C=CS(=O)(=O)C2)cc1Cl` (centres undefined), the inhibition is 15% (inactive) and the normalized cell count is 128%.

As for `Cc1ccc(CNC(=O)C2CCCN2C(=O)NCc2ccccc2)cc1` (centres undefined), the inhibition was 59% (inactive) and the normalized cell count stood at 73.5%.

Take `CCCN(CC(=O)Nc1ccc(OC)c(OC)c1)CC(=O)Nc1ccc(F)c(F)c1F`: the inhibition is -25% (inactive) and the normalized cell count was 134%.

As to `CCCCCN1CC(O)=C(c2nc(-c3ccc(Cl)cc3)cs2)C1=N`, the inhibition was 81.1% (active) and the normalized cell count amounted to 67.1%.

Consider `O=[N+]([O-])c1ccc(N2CCN(c3ccc(O)cc3)CC2)c(Cl)c1`, for which the inhibition was 86.7% (active) and the normalized cell count stood at 135%.

As to `Cc1cc(NC(=O)CSc2nc3ccccc3n2CC(C)C)no1`, the inhibition is -41.7% (inactive) and the normalized cell count came to 96.4%.

As for `CN(C)c1ccc(C=NCCc2ccc(S(N)(=O)=O)cc2)cc1`, the inhibition is 31.2% (inactive) and the normalized cell count was 121%.

Turning to `COC(=O)C(NS(=O)(=O)c1ccc(F)cc1)c1ccccc1` (centres undefined), the inhibition is -16.3% (inactive) and the normalized cell count was determined as 140%.

Consider `O=C(COc1cccc2ccccc12)Nc1cc(S(=O)(=O)N2CCOCC2)ccc1N1CCOCC1`, for which the inhibition is 11.1% (inactive) and the normalized cell count is 67.5%.

For the compound `C/C(Cn1nnc2ccccc21)=N\OC(=O)c1cc(F)c(F)cc1Cl`, the inhibition was -55% (inactive) and the normalized cell count was determined as 99.6%.

As to `O=C1CCC(C(=O)Nc2ccc(OC(F)F)cc2)N1` (centres undefined), the inhibition is 72.7% (active) and the normalized cell count was found to be 73.3%.
